From PubChem BioAssay (NCI)
Where “and” joins values, the source holds several entries; their conditions need not be identical. Identical values can stand only once. About 83,000 compounds went through this panel and 20% of them were active in at least one assay; those are over-represented in the sample as a whole.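 96-well plates, one dose, 48 hours. Percent growth reported; active if below 10.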 Calls of active or inactive are those of the source.

How the values were obtained:
Test in all cases: NCI-60 one-dose screen, 48 h (100 = growth as untreated, 0 = no growth, -100 = all killed)
Settings in all cases: 10 µM unless noted
NCI-H23 lung = tested on: NCI-H23 lung
NCI-H226 lung = tested on: NCI-H226 lung
NCI-H322M lung = tested on: NCI-H322M lung
HOP-62 NSCLC = tested on: HOP-62 NSCLC
NCI-H460 lung = tested on: NCI-H460 lung
HOP-92 NSCLC = tested on: HOP-92 NSCLC
NCI-H522 lung = tested on: NCI-H522 lung
A549/ATCC NSCLC = tested on: A549/ATCC NSCLC
786-0 renal = tested on: 786-0 renal
COLO 205 colon = tested on: COLO 205 colon

Measured: growth

C[C@]12CCc3sc(Nc4ccc(OC(F)(F)F)cc4)nc3C1=CC[C@@H]1[C@@H]2CC[C@]2(C)C(=O)CC[C@@H]12
inactive: NCI-H23 lung 75.5% | NCI-H226 lung 74.9% | NCI-H322M lung 77.3% | HOP-62 NSCLC 80% | NCI-H460 lung 53.3% | HOP-92 NSCLC 75% | NCI-H522 lung 89.1% | A549/ATCC NSCLC 67% | 786-0 renal 30.5% | COLO 205 colon 67.9%

O=C1C=C(N2CC2)c2ccccc2C1=O
inactive: NCI-H23 lung 41.4% | NCI-H226 lung 92% | NCI-H322M lung 91.1% | HOP-62 NSCLC 76% | NCI-H460 lung 23.2% | HOP-92 NSCLC 119% | NCI-H522 lung 52.7% | A549/ATCC NSCLC 54.3% | 786-0 renal 104% | COLO 205 colon 94.3%

C[C@]12C[C@H](c3ccoc3)OC(=O)[C@H]1CC[C@@]1(C)[C@@H]2[C@H]2C=C[C@]1(O)C(=O)O2
inactive: NCI-H23 lung 102% | NCI-H226 lung 101% | NCI-H322M lung 79.1% | HOP-62 NSCLC 104% | NCI-H460 lung 108% | HOP-92 NSCLC 81.3% | NCI-H522 lung 68.1% | A549/ATCC NSCLC 84.5% | 786-0 renal 91.9% | COLO 205 colon 104%

CC(=O)Nc1nc2c(s1)C1=CC[C@H]3[C@@H]4CC[C@H](OC(C)=O)[C@@]4(C)CC[C@@H]3[C@@]1(C)CC2
inactive: NCI-H23 lung 69.7% | NCI-H226 lung 91.7% | NCI-H322M lung 75.2% | HOP-62 NSCLC 55.6% | NCI-H460 lung 64.1% | HOP-92 NSCLC 87.2% | NCI-H522 lung 39.3% | A549/ATCC NSCLC 54% | 786-0 renal 32% | COLO 205 colon 67.3%

CCCCn1c(=O)c(C(=O)NCc2ccccc2Cl)c(O)c2ccccc21
inactive: NCI-H23 lung 54.1% | NCI-H226 lung 63% | NCI-H322M lung 75.2% | HOP-62 NSCLC 76.9% | NCI-H460 lung 67.6% | HOP-92 NSCLC 66.9% | NCI-H522 lung 73.4% | A549/ATCC NSCLC 58% | 786-0 renal 52.2% | COLO 205 colon 92.8%

CCCC(C)SP(=S)(SC(C)CCC)SC(C)CCC (configuration not stated)
inactive: NCI-H23 lung 95.5% | NCI-H226 lung 88.8% | NCI-H322M lung 101% | HOP-62 NSCLC 101% | NCI-H460 lung 98.9% | HOP-92 NSCLC 94.7% | NCI-H522 lung 90.9% | 786-0 renal 98.9% | COLO 205 colon 98.6%

c1ccc2c(c1)sc1ccccc12
inactive: NCI-H23 lung 99.8% | NCI-H226 lung 94.7% | NCI-H322M lung 95.7% | HOP-62 NSCLC 97.7% | NCI-H460 lung 109% | HOP-92 NSCLC 74.7% | NCI-H522 lung 98.9% | 786-0 renal 105% | COLO 205 colon 98.6%

COC(=O)C1=CCCN(C)C1
inactive: NCI-H23 lung 104% and 101% | NCI-H226 lung 100% and 101% | NCI-H322M lung 96.2% and 82.7% | HOP-62 NSCLC 109% | NCI-H460 lung 110% and 106% | HOP-92 NSCLC 76.9% | NCI-H522 lung 96.8% and 73.1% | A549/ATCC NSCLC 101% | 786-0 renal 100% and 101% | COLO 205 colon 114% and 121%

CN1C2CCC1[C@@H](COC(=O)c1ccccc1)[C@@H](O)C2 (some centres not stated)
inactive: NCI-H23 lung 108% | NCI-H226 lung 99.6% | NCI-H322M lung 119% | HOP-62 NSCLC 99.7% | NCI-H460 lung 113% | HOP-92 NSCLC 69.9% | NCI-H522 lung 64.9% | A549/ATCC NSCLC 99.2% | 786-0 renal 108% | COLO 205 colon 129%

NC(=O)c1c(Br)c(Br)c(Br)c(Br)c1C(=O)O (tested in a mixture with another compound)
inactive: NCI-H23 lung 99.9% and 100% | NCI-H226 lung 99.8% and 98.4% | NCI-H322M lung 105% and 114% | HOP-62 NSCLC 124% and 103% | NCI-H460 lung 111% | HOP-92 NSCLC 85.8% and 86% | A549/ATCC NSCLC 102% and 98% | 786-0 renal 109% and 104% | COLO 205 colon 113% and 104%

COC[C@H]1OC(=O)c2coc3c2[C@@]1(C)C1=C(C3=O)[C@@H]2CCC(=O)[C@@]2(C)C[C@H]1OC(C)=O
active: HOP-92 NSCLC -0.194%
inactive: NCI-H23 lung 56.5% | NCI-H226 lung 62.5% | NCI-H322M lung 35.3% | HOP-62 NSCLC 57.7% | NCI-H460 lung 43% | NCI-H522 lung 48.4% | A549/ATCC NSCLC 10.1% | 786-0 renal 39.3% | COLO 205 colon 65.2%

C/C(=C\c1ccn(-c2ccc(N)cc2F)n1)[C@@H]1C[C@@H]2O[C@]2(C)CCC[C@H](C)[C@H](O)[C@@H](C)C(=O)C(C)(C)[C@@H](O)CC(=O)O1
active: COLO 205 colon -5.18%
inactive: NCI-H23 lung 25.2% | NCI-H226 lung 35.6% | NCI-H322M lung 15.5% | HOP-62 NSCLC 36.4% | NCI-H460 lung 11% | HOP-92 NSCLC 49% | NCI-H522 lung 10.2% | A549/ATCC NSCLC 22.5% | 786-0 renal 18.1%

CC[C@H](C)[C@H](NC(=O)[C@H]1CCCCN1C)C(=O)N(C)[C@H](C[C@@H](OC(C)=O)c1nc(C(=O)NC23C4C5C2C2C3C4C52C(=O)OC)cs1)C(C)C (some centres not stated)
active: HOP-92 NSCLC -1.14% | NCI-H522 lung -16.1% | A549/ATCC NSCLC 7.26% | COLO 205 colon -42.8%
inactive: NCI-H23 lung 18.6% | NCI-H226 lung 14.3% | NCI-H322M lung 48.3% | HOP-62 NSCLC 21.5% | NCI-H460 lung 12.6% | 786-0 renal 13.7%

COC(=O)[C@@H](C)C[C@H](Cc1ccccc1)NC(=O)c1cccc([C@@H](C[C@H](C(C)C)N(C)C(=O)[C@@H](NC(=O)[C@H]2CCCCN2C)C2CC2)OC(C)=O)n1
active: HOP-62 NSCLC 3.33% | NCI-H460 lung 7.3% | HOP-92 NSCLC 5.28% | NCI-H522 lung -11.3% | A549/ATCC NSCLC 7.97% | COLO 205 colon -69%
inactive: NCI-H23 lung 21% | NCI-H226 lung 22.8% | NCI-H322M lung 39.4% | 786-0 renal 20.8%

CC[C@H](C)[C@H](NC(=O)C12CC(NC)(C1)C2)C(=O)N(C)[C@H](C[C@@H](OC(C)=O)c1nc(C(=O)N[C@@H](Cc2ccccc2)C[C@H](C)C(=O)OC)cs1)C(C)C
active: NCI-H522 lung -23.9% | COLO 205 colon -19.6%
inactive: NCI-H23 lung 15.2% | NCI-H226 lung 24.9% | NCI-H322M lung 51.2% | HOP-62 NSCLC 28.6% | NCI-H460 lung 15% | HOP-92 NSCLC 17.5% | A549/ATCC NSCLC 20% | 786-0 renal 24.7%

N#CC(C#N)=Cc1cccc(F)c1
inactive: NCI-H23 lung 102% | NCI-H226 lung 103% | NCI-H322M lung 104% | HOP-62 NSCLC 95.2% | NCI-H460 lung 105% | HOP-92 NSCLC 130% | NCI-H522 lung 99.4% | A549/ATCC NSCLC 100% | 786-0 renal 103% | COLO 205 colon 115%

Oc1ccccc1C=NCCN=Cc1ccccc1O
inactive: NCI-H23 lung 99.8% | NCI-H226 lung 99.5% | NCI-H322M lung 97.5% | HOP-62 NSCLC 96.9% | NCI-H460 lung 107% | HOP-92 NSCLC 99.6% | NCI-H522 lung 92.3% | A549/ATCC NSCLC 98.7% | 786-0 renal 106% | COLO 205 colon 118%

CNC(=O)CCl
inactive: NCI-H23 lung 101% | NCI-H226 lung 90.9% | NCI-H322M lung 102% | HOP-62 NSCLC 98.5% | NCI-H460 lung 107% | HOP-92 NSCLC 93.7% | NCI-H522 lung 106% | A549/ATCC NSCLC 96.3% | COLO 205 colon 108%

COc1ccc2c(c1)c(-c1nc(-c3cn(C)c4ncccc34)cs1)cn2CCCCN1CCOCC1
inactive: NCI-H23 lung 78.4% | NCI-H226 lung 70.1% | NCI-H322M lung 65.9% | HOP-62 NSCLC 30.9% | HOP-92 NSCLC 47.9% | A549/ATCC NSCLC 48.3%
active: NCI-H460 lung -31.9% | 786-0 renal -71.7% | COLO 205 colon -91.7%

O=C(NCCCN1CC1)Nc1cccc2ccccc12
inactive: NCI-H23 lung 104% and 92.7% | NCI-H226 lung 102% and 92.4% | NCI-H322M lung 116% and 102% | HOP-62 NSCLC 48.9% and 87.9% | NCI-H460 lung 109% and 91% | HOP-92 NSCLC 90.5% | A549/ATCC NSCLC 97.3% and 91.6% | 786-0 renal 108% and 103% | COLO 205 colon 106% and 103%

CC[C@H](C)[C@H]1O[C@]2(C=C[C@@H]1C)C[C@@H]1C[C@@H](C/C=C(\C)[C@@H](O[C@H]3C[C@H](OC)[C@@H](O[C@H]4C[C@H](OC)[C@@H](NC)[C@H](C)O4)[C@H](C)O3)[C@@H](C)/C=C/C=C3\CO[C@@H]4[C@H](O)C(C)=C[C@@H](C(=O)O1)[C@]34O)O2
active: NCI-H23 lung -68.8% | NCI-H226 lung -75.2% | NCI-H322M lung -22.3% | HOP-62 NSCLC -60.9% | NCI-H460 lung -77.4% | HOP-92 NSCLC -33.8% | A549/ATCC NSCLC -51.6% | 786-0 renal -88.4% | COLO 205 colon -71.6%

C[C@H](O)CCC(=O)c1ccoc1
inactive: NCI-H23 lung 99.7% | NCI-H226 lung 99.2% | NCI-H322M lung 106% | HOP-62 NSCLC 108% | NCI-H460 lung 105% | HOP-92 NSCLC 111% | NCI-H522 lung 99.5% | A549/ATCC NSCLC 97% | 786-0 renal 106% | COLO 205 colon 116%

Cc1cc[c-]cc1.Fc1c[c-]c(-c2ccccn2)c(F)c1.N#CCC[PH+](CCC#N)c1ccccc1.[Pt+2]
inactive: NCI-H23 lung 34.3% | NCI-H226 lung 72.3% | NCI-H322M lung 79.4% | HOP-62 NSCLC 116% | NCI-H460 lung 43.1% | HOP-92 NSCLC 16.3% | NCI-H522 lung 16% | A549/ATCC NSCLC 50.5% | 786-0 renal 48.9% | COLO 205 colon 12.5%

N#CC(NC(=O)CCl)=C(Cl)Cl
active: HOP-92 NSCLC -71.5% | NCI-H522 lung -84.4% | 786-0 renal -72.2% | COLO 205 colon -90.4%
inactive: NCI-H23 lung 28.5% | NCI-H226 lung 70.8% | NCI-H322M lung 78.6% | HOP-62 NSCLC 73.2% | NCI-H460 lung 50.7% | A549/ATCC NSCLC 66.8%

N#CCC(=O)c1ccccc1
inactive: NCI-H23 lung 97.7% | NCI-H226 lung 97.9% | NCI-H322M lung 96.6% | HOP-62 NSCLC 101% | NCI-H460 lung 96.9% | HOP-92 NSCLC 86.8% | NCI-H522 lung 102% | 786-0 renal 107% | COLO 205 colon 101%
